Laboratory results taken from PubChem BioAssay (Tox21).
Inconclusive results are not listed. Where a call stands in place of a potency, no number is given. The source made the active and inactive calls. Calls follow the shape of the dose curve; as a rule, active = well fitted activation curve with a large enough effect in the signal ratio in the repeat runs (not every such curve was filed as active); inconclusive = weak or mixed curves; inactive = flat fitted curve, though single readings scatter; the % refers to the signal ratio.

test: p53 small molecule agonists, cell-based qHTS assay (AID 1963582); settings: HCT-116 p53RE-bla reporter, beta-lactamase FRET ratio, 16 h; series mostly up to 66 µM
Description: National Center for Advancing Translational Sciences [NCATS]
Division of Preclinical Innovation [DPI]
U.S. Environmental Protection Agency [EPA]
National Institutes of Environmental Health Sciences [NIEHS]
National Toxicology Program [NTP]
U.S. Food and Drug Administration [FDA]
p53, a tumor suppressor protein, is activated following cellular insult, including DNA damage and other cellular stresses. The activation of p53 regulates cell fate by inducing DNA repair, cell cycle arrest, apoptosis, or cellular senescence. The activation of p53, therefore, is a good indicator of DNA damage and other cellular stresses. […] The activation of the reporter gene under culture conditions can be detected by fluorescence intensity. This cell line was used to screen the Tox21 10K compound library in a 1536-well plate format and to identify agonists that activate the p53 signaling pathway.
Tox21 Assay Protocol Summary:
The p53RE-bla cells were dispensed at 4,000 cells/5 ul/well in 1536-well black wall/clear bottom plates using a Multidrop dispenser. After the assay plates were incubated at a 37 C/5% CO2 incubator for 5 hours, 23 nL of compounds dissolved in DMSO, positive controls or DMSO only was transferred to the assay plate by a pin tool. The plates were incubated at 37 C for 16 hours. After 1 uL of LiveBLAzerTM B/G FRET substrate was added using a Flying Reagent Dispenser, the plates were incubated at room temperature for 2 hours, and fluorescence intensity was measured by an Envision plate reader.

Structure (SMILES)	Potency
CN(C)[C@@H]1C(=O)C(C(=O)NCN2CCCC2)=C(O)[C@@]2(O)C(=O)C3=C(O)c4c(O)cccc4[C@@](C)(O)C3C[C@@H]12 (stereo not given in full)	inactive
OC[C@H](Cc1cccc(O)c1)[C@H](CO)Cc1cccc(O)c1	inactive
Cc1cc(C)cc([N+](=O)[O-])c1	inactive
CCOC(=O)c1ncn2c1CN(C)C(=O)c1cc(F)ccc1-2	inactive
CC1=C2[C@H](/C=C(\C)C(=O)O)CC[C@@H](C)[C@H]2CC1	inactive
CCC(O)C(C)(C)C (stereo not given)	inactive
CC(=O)Nc1cc(S(=O)(=O)O)cc2cc(S(=O)(=O)O)c(N=Nc3ccccc3)c(O)c12	inactive
CCc1cc(Cl)c(OC)c(C(=O)NC[C@@H]2CCCN2CC)c1O	inactive
CCN1CC(CCN2CCOCC2)C(c2ccccc2)(c2ccccc2)C1=O (stereo not given)	inactive
C=C(C)C(=O)OCCCCCCCCCCOC(=O)C(=C)C	inactive
COc1ccc(N)c([N+](=O)[O-])c1	inactive
CC1(N)CCC(C(C)(C)N)CC1 (stereo not given)	inactive
Nc1ccc(C(=O)OCC(O)CO)cc1 (stereo not given)	inactive
COc1ccc(CCC(=O)c2c(O)cc(O[C@@H]3O[C@H](CO)[C@@H](O)[C@H](O)[C@H]3O[C@@H]3O[C@@H](C)[C@H](O)[C@@H](O)[C@H]3O)cc2O)cc1O	inactive
CCNc1nc(NC(C)(C)C)nc(OC)n1	inactive
CN1CCCCC1CCN1c2ccccc2Sc2ccc(S(C)=O)cc21 (stereo not given)	inactive
CC1=CCC2C(C1)C2(C)C (stereo not given)	inactive
CCCCOCCOC(=O)c1cccnc1	inactive
COCCc1ccccn1	inactive
CCC1C(=O)OCC1Cc1cncn1C (stereo not given)	inactive

Structure (SMILES)	Potency
NS(=O)(=O)c1cc(-c2nn[nH]n2)c(NCc2cccs2)cc1Cl	inactive
O=C(O)Cc1c(Cl)ccc(Cl)c1Cl	inactive
CCC=CC#N	inactive
CCCCCCCCN1CCCC1=O	inactive
COc1ccc(-c2coc3cc(O)ccc3c2=O)cc1	inactive
O=C(NC1CCN(CCc2c[nH]c3ccccc23)CC1)c1ccccc1	inactive
O=NN(CCCl)C(=O)NCCCl	inactive
CCCCCCCCCC#N	inactive
COc1ccc(OC)c(NC(=O)CC(C)=O)c1	inactive
COC(=O)c1ccc(OC)cc1	inactive
CN(C(=O)C(Cl)Cl)c1ccc(OC(=O)c2ccco2)cc1	inactive
C=CC/C=C/C/C=C/C/C=C/C	inactive
Cc1nc(C2CCCCC2)c(-c2ccc(S(N)(=O)=O)c(F)c2)o1	inactive
C=CC(C)(CCC=C(C)C)OC(=O)c1ccccc1 (stereo not given)	inactive
Clc1ccnc(Cl)n1	inactive
C#CCN[C@@H]1CCc2ccccc21	inactive
CC(C)=CCC[C@H](C)CCO	inactive
CC(C)=CCC/C(C)=C/CC/C(C)=C/CCC(=O)OC/C=C(\C)CCC=C(C)C	inactive
O=C(NCCO[N+](=O)[O-])c1cccnc1	inactive
C=CCON/C(CCC)=C1\C(=O)CC(C)(C)C(C(=O)OC)=C1O	inactive
